# Measurements published in ChEMBL document CHEMBL1157539, “Thousands of chemical starting points for antimalarial lead identification” (Nature, 2010).
# Assays:
# Assay type in all cases: functional
# [1] = system: Plasmodium falciparum; assay: GSK_TCMDC: Inhibition of Plasmodium falciparum 3D7 in whole red blood cells, using parasite LDH activity as an index of growth. Test compounds present at 2uM
# [2] = system: Plasmodium falciparum; assay: GSK_TCMDC: Inhibition of Plasmodium falciparum Dd2 in whole red blood cells, using parasite LDH activity as an index of growth. Test compounds present at 2uM
# [3] = system: HepG2; assay: GSK_TCMDC: Percent inhibition of human HepG2 cell line. Test compounds present at 10uM.
Structure (SMILES),Inhibition [1] [%],Inhibition [2] [%],Inhibition [3] [%]
Br.CC1(C)NC(N)=NC(=N)N1OCCCO,96,0,27
Cc1ccc(F)cc1S(=O)(=O)Nc1ccc(CCN2CCC(N3CCCCC3)CC2)cc1,99,15,25
CC(=O)Nc1[nH]c(-c2ccccc2)nc1C(N)=O,99,0,10
COc1ccc2nccc([C@@H](O)CN3CCC(NCc4nc5ccccc5[nH]4)CC3)c2c1.O=C(O)C(=O)O,92,2,41
COc1ccc(CNCc2cccc(-c3cccc(-c4nc5cc(C(F)(F)F)ccc5[nH]4)c3)c2)cc1.O=C(O)C(F)(F)F,100,91,40
COc1ccc(CC2(c3ccc(F)cc3)N=C(N)N(CCCc3ccc(F)c(F)c3)C2=O)cc1.O=C(O)C(F)(F)F (stereo not given),98,98,42
CSc1ccccc1NC(=S)NC1CCN(CCCCCNC(=O)/C=C/c2ccc(Cl)c(Cl)c2)CC1,98,27,19
CCc1cc2c(Sc3nc4ccccc4[nH]3)ncnc2s1,97,98,6
CCOC(=O)CNCC(=O)c1ccc(OCc2ccccc2)cc1.Cl,95,43,4
COc1cc(CNCCCNc2nc3ncccc3[nH]2)c2[nH]cc(Br)c2c1,92,3,12
OC(CNc1cccc(Cl)c1)Cn1c2ccc(Cl)cc2c2cc(Cl)ccc21 (stereo not given),95,33,8
Cc1nc(-c2ccc(C(F)(F)F)cn2)sc1C(=O)N1CCc2cc3nccc(N4CCN5CCC[C@H]5C4)c3cc21.Cl,100,72,5
NS(=O)(=O)c1ccc(CNc2ccc3ncc(-c4ccc(Cl)cc4)n3n2)cc1,96,99,26
CCCc1ccc(Nc2nc(C)cc(N(CC)CCCN3CCCCC3)n2)cc1.O=C(O)C(F)(F)F,100,95,48
CCCc1cc(Cc2cnc(N)nc2N)cc(CCC)c1O.Cl,96,5,64
O=C(CCCCCNC(=O)c1ccc(O)c(-c2ccc(Cl)c(Cl)c2)c1)NC1CCCc2ccccc21 (stereo not given),97,13,0
CC12CC3CC(C)(C1)CC(Nc1nc(N4CCOCC4)nc4ccccc14)(C3)C2,95,14,31
Cc1cc2c(cc1C(F)(F)F)N(C(=O)Nc1ccc(OCCN(C)C)c(C(F)(F)F)c1)CC2.Cl,93,23,38
COc1cc(C)c(C(O)CNC(C)CCc2ccccc2)cc1C.Cl (stereo not given),98,98,1
Cc1csc(NC(=O)c2cn(-c3ccccc3)nc2-c2cccs2)n1,95,12,0
CC(N)(Cc1ccc(O)cc1)c1nnn[nH]1 (stereo not given),93,2,7
CCC(Nc1noc(-c2c(-c3ccccc3)noc2C)n1)c1ccccc1 (stereo not given),99,85,4
CCCCCCn1c(Sc2ccc(C#N)c([N+](=O)[O-])c2)nnc1-c1ccccc1,97,41,23
COc1cccc2cc(C(=O)N[C@@H](CC(C)C)C(=O)NC3CC[C@@H](C)N(C(=O)Nc4ccncc4)CC3=O)oc12 (stereo not given in full),95,90,7
CCCc1ccc(N2C(N)=NC(N)=NC2(C)C)cc1.Cl,94,0,59
CCCCCCCCOc1ccc(N2C(N)=NC(N)=NC2(C)C)cc1.Cl,100,0,31
COc1ccc(CN2CCN(CCCCNC(=O)c3ccc(NC(=O)c4ccc(Cl)cc4)cc3)CC2)c(OC)c1,94,0,25
COC(=O)c1sc(-c2ccc(Cl)cc2)cc1N(CCCN1CCC(N2CCCCC2)CC1)S(=O)(=O)c1ccc(C)cc1,100,86,25
CCNc1cc(C(=O)N[C@@H](Cc2ccccc2)[C@H](O)CN[C@@H]2CCc3ccccc32)cc(N2CCCCS2(=O)=O)c1,98,97,0
CCCNC[C@@H](O)[C@H](Cc1ccccc1)NC(=O)c1cc(NCC)cc(N2CCCCS2(=O)=O)c1.Cl,97,74,0
